Results on eight compounds are retold here after PubChem BioAssay (NCI).

Among the test systems are NCI-H23 lung; NCI-H226 lung; NCI-H322M lung; HOP-62 NSCLC; NCI-H460 lung; HOP-92 NSCLC; NCI-H522 lung; A549/ATCC NSCLC; 786-0 renal; COLO 205 colon; DU-145 prostate; K-562 leukemia; MALME-3M melanoma; MDA-MB-231 breast; RXF 393 renal; SF-268 CNS; SF-295 CNS; SF-539 CNS; UACC-257 melanoma; M14 melanoma.
Holding throughout (assay): NCI-60 one-dose screen, 48 h (100 = growth as untreated, 0 = no growth, -100 = all killed)
Holding throughout (conditions): 10 µM unless noted

SMILES strings stand for the structures. Compounds without any hit were thinned out: in the full panel of roughly 83,000, 20% have a hit.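 Cell lines were cultured in 96-well plates, exposed to a single compound concentration, and assessed for percent growth 48 hours later.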 A number with no mark means an inactive call. Activity calls are given as the source filed them. How the source made its calls: active means growth percent below 10; inactive means the rest.

As for `Cc1ccc([C@H]2c3[nH]c4ccccc4c3C[C@H]3C(=O)N(CCCCCCC(=O)NO)CC(=O)N23)s1`, the growth in the assay on NCI-H23 lung is 77.6%; in the assay with NCI-H226 lung, 94%; with NCI-H322M lung, 67.4%; with HOP-62 NSCLC, 68%; in the assay on NCI-H460 lung, 57.3%; with HOP-92 NSCLC, 51.2%. In addition, the growth in the assay with NCI-H522 lung is 41.1%; in the assay with A549/ATCC NSCLC it was 85.5%; with 786-0 renal it was 89.3%; in the assay with COLO 205 colon it was 67.9%; in the assay with DU-145 prostate, 71.5%; in the assay on K-562 leukemia it was 35.8%. Also, the growth is 22.9% with MALME-3M melanoma; 72.2% in the assay with MDA-MB-231 breast; 59.7% with RXF 393 renal; 88.5% in the assay on SF-268 CNS; 78.1% in the assay on SF-295 CNS; 58% in the assay on SF-539 CNS. Also, the growth is 53.5% in the assay on UACC-257 melanoma and 63.5% in the assay with M14 melanoma.

With `CN1CCN(c2ccc(Nc3nc(NCCNS(=O)(=O)c4ccccc4)c4sccc4n3)cc2)CC1`, the growth with NCI-H23 lung was 97.5%; in the assay with NCI-H226 lung, 94.2%; in the assay with NCI-H322M lung, 94.9%; with HOP-62 NSCLC it was 98.7%; in the assay with NCI-H460 lung it was 104%; in the assay with HOP-92 NSCLC, 57.3%. Also, the growth was 95% in the assay with NCI-H522 lung; 104% in the assay with A549/ATCC NSCLC; 99.2% in the assay on 786-0 renal; 110% in the assay with COLO 205 colon; 106% in the assay on DU-145 prostate; 84% in the assay with K-562 leukemia. The growth was 104% with MALME-3M melanoma; 102% in the assay with MDA-MB-231 breast; 87.3% with RXF 393 renal; 79.6% with SF-268 CNS; 105% in the assay with SF-295 CNS; 95.4% with SF-539 CNS. In addition, the growth in the assay on UACC-257 melanoma is 114%; in the assay with M14 melanoma it was 106%.

Turning to `COc1ccc2c(c1)C=CC1(O2)Oc2ccc(OC)cc2C=C1C` (stereo not given), the growth was 39.7% with NCI-H23 lung; 57.4% with NCI-H226 lung; 49.5% with NCI-H322M lung; 51% in the assay with HOP-62 NSCLC; 7.29% (active) in the assay on NCI-H460 lung; -6.57% (active) with HOP-92 NSCLC. For the same compound, the growth was 10.7% in the assay on NCI-H522 lung; 18.5% in the assay with A549/ATCC NSCLC; 26.5% with 786-0 renal; 2.43% (active) in the assay with COLO 205 colon; 34.1% in the assay with DU-145 prostate; 8.41% (active) in the assay with K-562 leukemia. Besides, the growth was 55.2% in the assay on MALME-3M melanoma; 2.14% (active) in the assay with MDA-MB-231 breast; -12.3% (active) in the assay with RXF 393 renal; 54.4% with SF-268 CNS; 7.92% (active) in the assay on SF-295 CNS; -11% (active) with SF-539 CNS. In addition, the growth is 73% in the assay on UACC-257 melanoma and 3.03% (active) with M14 melanoma.

As to `O=C(Nc1ccccc1)Nc1nc2ccc([N+](=O)[O-])cc2[nH]1`, the growth with NCI-H23 lung was 39.5%; in the assay with NCI-H226 lung, 55.4%; with NCI-H322M lung it was 58.5%; in the assay on HOP-62 NSCLC, 105%; in the assay with NCI-H460 lung, 44.1%; with HOP-92 NSCLC it was -5.31% (active). Besides, the growth with NCI-H522 lung was 28.4%; with A549/ATCC NSCLC it was 56.7%; in the assay with 786-0 renal it was 67.5%; in the assay with COLO 205 colon, 88.7%; in the assay with DU-145 prostate it was 56.3%; in the assay with K-562 leukemia, 43.4%. Also, the growth in the assay on MALME-3M melanoma was 40.1%; in the assay with MDA-MB-231 breast, 74.9%; with RXF 393 renal it was 60%; in the assay with SF-268 CNS, 71.5%; in the assay on SF-295 CNS, 66.3%; in the assay on SF-539 CNS, 61.7%. The growth in the assay with UACC-257 melanoma was 57.4%; with M14 melanoma, 58.2%.

Consider `Cn1cc(-c2nc(N)nnc2-c2c[nH]c3ccc(Br)cc23)c2cc(F)ccc21`, for which the growth with NCI-H23 lung was 93.3%; in the assay with NCI-H226 lung it was 96.6%; in the assay on NCI-H322M lung, 86.1%; in the assay with HOP-62 NSCLC, 103%; with NCI-H460 lung it was 97.7%; with HOP-92 NSCLC it was 98.7%. The growth with NCI-H522 lung is 89.1%; in the assay with A549/ATCC NSCLC, 103%; with 786-0 renal it was 98.3%; in the assay on COLO 205 colon it was 103%; in the assay with DU-145 prostate, 96.4%; in the assay on K-562 leukemia, 56.4%. Further, the growth was 94.2% with MALME-3M melanoma; 90.2% in the assay on MDA-MB-231 breast; 93.6% with RXF 393 renal; 86.9% in the assay on SF-268 CNS; 106% with SF-295 CNS; 95.1% in the assay with SF-539 CNS. Further, the growth in the assay on UACC-257 melanoma is 109%; in the assay on M14 melanoma, 102%.

As to `COc1ccc(-c2nc(C#N)c(N3CCC(S(=O)(=O)N4CCOCC4)CC3)o2)cc1`, the growth is 94.5% in the assay on NCI-H23 lung; 93.9% with NCI-H226 lung; 97.2% in the assay with NCI-H322M lung; 99.2% with HOP-62 NSCLC; 103% in the assay with NCI-H460 lung; 99.3% in the assay with HOP-92 NSCLC. Also, the growth is 89.5% with NCI-H522 lung; 98.1% in the assay with A549/ATCC NSCLC; 94.2% in the assay with 786-0 renal; 111% in the assay with COLO 205 colon; 100% in the assay on DU-145 prostate; 98.8% with K-562 leukemia. Further, the growth was 107% in the assay on MALME-3M melanoma; 95.1% in the assay on MDA-MB-231 breast; 108% with RXF 393 renal; 94.2% in the assay with SF-268 CNS; 102% with SF-295 CNS; 97.5% with SF-539 CNS. The growth in the assay with UACC-257 melanoma and in the assay with M14 melanoma was 109% each time.

As for `Fc1cc(F)cc(NNC(=S)c2ccccc2)c1`, the growth is 23.1% with NCI-H23 lung; 49.7% with NCI-H226 lung; 73.4% in the assay on NCI-H322M lung; 58.4% in the assay on HOP-62 NSCLC; 21.9% in the assay with NCI-H460 lung; -16.7% (active) with HOP-92 NSCLC. Also, the growth in the assay on NCI-H522 lung is 37%; in the assay with A549/ATCC NSCLC it was 31%; with 786-0 renal it was 53.3%; in the assay with COLO 205 colon, 108%; in the assay with DU-145 prostate, 58%; in the assay on K-562 leukemia, 29.4%. Moreover, the growth was 85.3% with MALME-3M melanoma; 66.5% in the assay on MDA-MB-231 breast; -11% (active) with RXF 393 renal; 55% in the assay with SF-268 CNS; 52.5% with SF-295 CNS; 66.6% in the assay on SF-539 CNS. For the same compound, the growth in the assay on UACC-257 melanoma is 73.8%; in the assay on M14 melanoma, 30.2%.

`Cn1cc(-c2nnc(N)nc2-c2c[nH]c3ccc(Br)cc23)c2cc(Br)ccc21`: the growth is 98.3% with NCI-H23 lung; 112% in the assay on NCI-H226 lung; 104% in the assay on NCI-H322M lung; 106% in the assay on HOP-62 NSCLC; 107% with NCI-H460 lung; 111% in the assay with HOP-92 NSCLC. For the same compound, the growth in the assay with NCI-H522 lung is 85.7%; in the assay on A549/ATCC NSCLC, 104%; in the assay with 786-0 renal, 89.5%; in the assay with COLO 205 colon, 116%; in the assay on DU-145 prostate, 109%; in the assay on K-562 leukemia, 105%. In addition, the growth in the assay with MALME-3M melanoma is 108%; in the assay on MDA-MB-231 breast it was 98.7%; with RXF 393 renal, 93.1%; in the assay on SF-268 CNS, 106%; in the assay with SF-295 CNS it was 100%; in the assay on SF-539 CNS, 102%. The growth was 108% in the assay with UACC-257 melanoma and 102% with M14 melanoma.
